SMILES strings stand for the structures. Screen size: about 96,000 compounds; about 19,000 (20%) were called active.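 The calls were made as follows: active = blocking of liver enzyme CYP2C9 beyond about 50% at 5 µM (limit read from the data); inactive = the rest.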 A selection follows.

In the experiment the target is Cytochrome P450 2C9 (Homo sapiens) (UniProt P11712). The experiment can be described thus: blockers of cytochrome P450 2C9 activity – biochemical, luminescence, ADME assay, primary screen (AID 777). Particulars: CYP2C9 Supersomes, luciferin-H conversion, at 5 µM, hits give high values.
Chain of Cytochrome P450 2C9 (Homo sapiens) (P11712 whole entry, looked up): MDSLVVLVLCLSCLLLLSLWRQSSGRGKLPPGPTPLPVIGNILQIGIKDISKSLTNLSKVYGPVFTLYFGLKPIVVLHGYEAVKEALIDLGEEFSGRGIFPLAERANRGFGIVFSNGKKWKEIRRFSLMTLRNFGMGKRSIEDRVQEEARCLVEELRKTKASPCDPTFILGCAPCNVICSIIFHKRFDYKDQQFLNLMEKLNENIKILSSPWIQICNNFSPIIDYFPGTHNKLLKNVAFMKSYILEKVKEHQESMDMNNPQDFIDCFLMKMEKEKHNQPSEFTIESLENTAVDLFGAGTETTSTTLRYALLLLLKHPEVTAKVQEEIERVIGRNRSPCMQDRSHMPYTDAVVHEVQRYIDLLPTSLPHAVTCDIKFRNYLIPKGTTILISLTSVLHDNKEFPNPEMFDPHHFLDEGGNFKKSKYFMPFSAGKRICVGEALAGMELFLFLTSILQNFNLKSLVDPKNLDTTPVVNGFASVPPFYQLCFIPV
The inhibition is the drop in the measured response relative to a control, in per cent. Take `CCOC(=O)NNC(=O)c1ccc(Cl)cc1`: the inhibition was 1.4% (inactive).

For the compound `Cc1noc(C)c1CSc1nnc2ccc3ccccc3n12`, the inhibition is 4.4% (inactive). The figure for `O=C1CSC(c2cccc(F)c2)N1c1ccc(O)cc1` (stereo not given) is 32.7% (inactive); for `CCCc1cc(=O)oc2c(C)c(O)c(CN3CCCCC3)cc12` it is 69.5% (active).

On to `COc1ccc(-n2nc(C(=O)NCC(=O)Nc3cccc(C)n3)c3ccccc3c2=O)cc1`, for which the inhibition was 23.8% (inactive). Take `CCOC(=O)c1sc2nc(SC)nc(-c3ccccc3)c2c1N`: the inhibition was 13.3% (inactive). With `Cn1nc(C(F)(F)F)c2cc(NC(=O)OCC(C)(C)C)sc21`, the inhibition is -4.4% (inactive). For `CCCCn1c(CN2CCN(CCO)CC2)nc2ccccc21`, the inhibition is 1.5% (inactive).

As for `O=C(Oc1cccnc1)c1cc2ccccc2oc1=O`, the inhibition was 30.1% (inactive). For the compound `CCN(CC)C(=O)CCC(=O)Nc1ccc(C(=O)OC)cc1`, the inhibition is 8.6% (inactive). The figure for `CN(c1ccccc1)c1ccc(/C=c2\s/c(=C(/C#N)C(=O)C(C)(C)C)n(Cc3ccco3)c2=O)cc1` is 41.9% (inactive); for `COCC(C)n1c(SCc2ccc(C(=O)OC)o2)nc2ccccc2c1=O` (stereo not given) it is 52.9% (active). `c1cc(-c2nn[nH]n2)ccc1CN1CCCCC1`: the inhibition is -10.5% (inactive). Take `CCc1ccc(CNC(=O)C2CCCN(c3nc4ccccc4o3)C2)cc1` (stereo not given): the inhibition is 45% (inactive). Regarding `O=C(Nc1ccon1)c1cccc(Cl)c1`, the inhibition is 17.5% (inactive).

For the compound `Cc1cccc(NC(=O)CSc2nnc(-c3ccco3)o2)c1`, the inhibition is 29.1% (inactive). As for `COc1ccc(-n2c(C)cc(C(=O)CSc3nnc(-c4cccs4)o3)c2C)cc1`, the inhibition is 90.8% (active). For the compound `Cc1ccc2nc(Nc3ccccc3O)nc(-c3ccccc3)c2c1`, the inhibition is 13.8% (inactive). The figure for `Cc1nn(C)c(Oc2ccc(Cl)cc2)c1C=O` is 0% (inactive). As for `Fc1ccc2[nH]c3c(N4CCSCC4)ncnc3c2c1`, the inhibition is 60.5% (active).

For `O=C(COC(=O)c1ccc(S(=O)(=O)N2CCc3ccccc3C2)cc1)NC(=O)NCc1ccco1`, the inhibition was 10.9% (inactive). Consider `O=S(=O)(NCc1ccccn1)c1ccc(Br)s1`, for which the inhibition is -3.5% (inactive). Take `CCC(C)n1c(-c2cc(OC)c(OC)c(OC)c2)nc2nc3ccccc3nc21` (stereo not given): the inhibition was 95.3% (active). For the compound `O=C(CCc1ccccc1)Nc1ccc(NC(=O)C2CC2)nc1`, the inhibition is 25.9% (inactive).

On to `Cn1nc(-c2ccc(Cl)cc2)c2cc(C(=O)NCc3ccco3)sc21`, for which the inhibition is 43.4% (inactive). Consider `O=C(Nc1ccc2c(c1)OCCO2)C1CCCN(c2ncccn2)C1` (stereo not given), for which the inhibition was -3.8% (inactive). In the case of `Cc1cc(=O)[nH]c(SCc2cc(Cl)ccc2OC(F)F)n1`, the inhibition was 76.4% (active). Regarding `Cc1nc(-c2ccccc2)sc1C(=O)/C=C/c1ccccc1`, the inhibition was 15.9% (inactive).

`O=C(CN1C(=O)NC2(CCCC2)C1=O)Nc1ccc(F)c(F)c1F`: the inhibition was -34.9% (inactive).

Take `Cc1ccc(NC2(C#N)C(=O)Nc3ccccc32)cc1` (stereo not given): the inhibition is -24.6% (inactive). For the compound `O=C(CCc1ccc(S(=O)(=O)NC2CCCCC2)cc1)NCc1ccccc1`, the inhibition was 86.2% (active).

Turning to `O=C1CN(c2nc(-c3ccccc3)c3cc(Br)ccc3n2)c2ccccc2N1`, the inhibition is -6.3% (inactive). Regarding `CCC(C)n1[nH]c(=O)cc1N` (stereo not given), the inhibition was -5.6% (inactive).

Take `Cc1nnc(NCCO)c2ccccc12`: the inhibition is -5.4% (inactive). Turning to `Cc1ccc2c(c1)N(CC(=O)N1CCCc3ccccc31)C(=O)C(C)O2` (stereo not given), the inhibition was 22% (inactive).

With `CCOc1cc2c(cc1OCC)C(C(=O)O)C(c1ccc(OC)c(O)c1)N(C)C2=O` (stereo not given), the inhibition is -10% (inactive). For the compound `Cc1cc2c(cc1C)N(C(=O)CN1C(=O)c3ccccc3C1=O)C(C)(C)c1ssc(=S)c1-2`, the inhibition is 78.2% (active). The figure for `Cn1c(C(=O)N2CCC(C(N)=O)CC2)cc2c(=O)n(C)c3ccccc3c21` is -6.8% (inactive); for `Cc1ccc(NC(=O)Cn2nc(C)c3ccccc3c2=O)c(C)c1` it is -59.3% (inactive).

As for `Cc1cc(=O)[nH]c(SCc2cccc(F)c2)n1`, the inhibition was 23.7% (inactive). `Fc1ccc(CNc2nc3ccccc3n3nnnc23)cc1`: the inhibition was 11.6% (inactive). Regarding `Cc1cc(C)cc(N(CC(=O)Nc2c(C)n(C)n(-c3ccccc3)c2=O)S(C)(=O)=O)c1`, the inhibition is 16.3% (inactive). Regarding `CCOC(=O)C1=C(C)NC2=C(C(=O)CC(C)(C)C2)C1c1ccsc1` (stereo not given), the inhibition was 39.8% (inactive). The figure for `O=C(CCn1c(=S)[nH]c2ccccc2c1=O)NCCCN1CCCC1=O` is -4.6% (inactive). On to `COc1ccccc1N(C(=O)Cn1nnc2ccccc21)C(C(=O)NCc1ccco1)c1ccc(C)o1` (stereo not given), for which the inhibition was 70.3% (active). Turning to `CCC(=O)Nc1ccc(C(=O)Nc2ccc3c(c2)C(=O)N(CC2CCCO2)C3=O)cc1` (stereo not given), the inhibition is 18.8% (inactive). As to `COCCCn1c(CCC(=O)O)ccc1-c1ccc(F)cc1`, the inhibition was 39.8% (inactive). Turning to `O=C(Nc1nnc(C2CC2)s1)c1ccccn1`, the inhibition is -32.1% (inactive). As for `CC(=O)Oc1ccc2c(C)c(CC(C)O)c(=O)oc2c1` (stereo not given), the inhibition is -16% (inactive). Turning to `CCCCn1c(=S)[nH]c2cc(S(=O)(=O)N3CCCCC3)ccc21`, the inhibition was 64.3% (active).

For `O=C(O)CSc1nccn1-c1cccc(Cl)c1`, the inhibition was 57.5% (active). For the compound `CC(=O)N1CCc2cc(S(=O)(=O)Nc3ccccc3N3CCN(C)CC3)ccc21`, the inhibition was 2% (inactive). As for `O=C(C1CC1)N1CCN=C1SCc1ccc(Cl)cc1`, the inhibition was 21.3% (inactive).

In the case of `COC(=O)[C@H](C(C)C)n1c(C)c(C(C)=O)c(C(C)=O)c1C`, the inhibition is 7% (inactive). Regarding `CCCCOC(=O)Nc1sc2nc(C)cc(C)c2c1-n1cccc1`, the inhibition was 37.4% (inactive). Regarding `N#Cc1c2c(c(-c3ccccc3)[nH]c1=O)CCCC2`, the inhibition is -12.7% (inactive). The figure for `CC1CN(c2cc(=O)n(Cc3ccc(F)cc3)c(=O)[nH]2)CC(C)O1` (stereo not given) is -11% (inactive). For the compound `O=C(Nc1ccc(Cl)cn1)c1cnn2cccnc12`, the inhibition is 11.4% (inactive). The figure for `Cc1ccc(O)c(CNc2nc3ccccc3n2C)c1` is 21.9% (inactive); for `CCOC(=O)c1sc2nc(CSCC(=O)OCc3ccc(C(=O)OC)o3)[nH]c(=O)c2c1C` it is 54.4% (active); for `O=C1NC(c2cc3c(cc2Cl)OCO3)Oc2ccccc21` (stereo not given) it is 26.5% (inactive). Consider `Cc1ccc(-n2nc3c(c2NC(=O)CCC2CCCCC2)CS(=O)C3)cc1` (stereo not given), for which the inhibition is 12% (inactive). The figure for `Cn1cccc1Cc1nnc(SCC(=O)NCc2ccc3c(c2)OCO3)n1CCc1ccccc1` is 55% (active); for `O=c1[nH]c(CSc2ncc(-c3ccc(F)cc3)n2Cc2ccco2)nc2ccccc12` it is 21.2% (inactive); for `CCCC(=O)N1CCc2[nH]c3ccccc3c2C1` it is 8.3% (inactive). For `Cc1nnc(NC(=O)Nc2ccc(Cl)c(Cl)c2)s1`, the inhibition was 48.4% (inactive). The figure for `Fc1ccc2[nH]c3c(N4CCN(Cc5ccc6c(c5)OCO6)CC4)ncnc3c2c1` is 81.2% (active); for `O=C(c1ccco1)N1CCN(C(=O)C2c3ccccc3Oc3ccccc32)CC1` it is 58.3% (active); for `O=C(CN1CCN(C(=O)c2cccc(F)c2)CC1)Nc1ccccc1F` it is 27.5% (inactive). Turning to `CCOc1ccc(C2C(C(=O)O)c3ccccc3C(=O)N2CCN2CCOCC2)cc1` (stereo not given), the inhibition was -15.8% (inactive).

Take `Cc1ccc(C2CC(=O)NC(SCC(=O)OCc3ccccc3)=C2C#N)o1` (stereo not given): the inhibition is 97% (active). The figure for `CCCC(C(=O)N1CCOCC1)N1C(=O)C2C3C=CC(C3)C2C1=O` (stereo not given) is -2.2% (inactive); for `O=C(Nc1ccc(-c2nnc(-c3ccccc3)o2)cc1)C1CCCO1` (stereo not given) it is -11.1% (inactive); for `O=C(Nc1ccc2c(c1)OCCO2)c1ccncc1` it is 46.2% (inactive). For the compound `Cc1ccc(CNC(=O)C2CC(=O)N(C3CCCCCCC3)C2)cc1` (stereo not given), the inhibition is -1.3% (inactive).

With `O=C(Nc1ccc(NC(=O)c2cccs2)cn1)c1ccco1`, the inhibition is 23.5% (inactive).

With `O=S(=O)(c1cccs1)N1CCc2ccccc2C1`, the inhibition is -206% (inactive). As for `COc1ccc(OC)c(NC(=O)CSc2nc(N)c(-c3ccccc3)c(=O)[nH]2)c1`, the inhibition was 29.2% (inactive). Take `O=C(CCN1C(=O)c2ccccc2C1=O)Nc1ccncc1`: the inhibition was 65.7% (active). In the case of `Clc1ccccc1CSc1nnc(-c2ccco2)c(-c2ccco2)n1`, the inhibition is 38.8% (inactive). For `CC(=O)Nc1nonc1-c1nc2ccccc2n1Cc1ccccn1`, the inhibition was 7.4% (inactive).

With `CCCn1c(SCC(=O)Nc2cccc(C(=O)OCC)c2)nnc1-c1ccoc1C`, the inhibition is 15.8% (inactive). As to `Cc1cc(C)c(OCC(=O)N/N=C/c2ccco2)c(C)c1`, the inhibition is -17.6% (inactive). Regarding `O=c1[nH]c(-c2ccccc2)c(-c2ccccc2)[nH]1`, the inhibition was 17.9% (inactive). On to `Cn1cc(CCC(=O)NCc2ccc3c(c2)OCO3)c2ccccc21`, for which the inhibition was -124% (inactive). `CCn1c(SCC(=O)c2ccc3ccccc3c2)nnc1-c1cccs1`: the inhibition is 3.9% (inactive). On to `CCC(C)NC(=O)CSC1=Nc2ccccc2C2=NC(CCC(=O)NCc3ccco3)C(=O)N12` (stereo not given), for which the inhibition is 67.8% (active). The figure for `CCOC(=O)N1CCN(C(=O)Cc2ccc(-n3c(=S)[nH]c4ccccc4c3=O)cc2)CC1` is 11.8% (inactive); for `CCC(CC)c1nnc(NS(=O)(=O)Cc2ccccc2)s1` it is 34.3% (inactive). The figure for `CCCCCCOC(=O)NCC(O)c1ccccc1` (stereo not given) is 23.8% (inactive); for `CC1=CC(C)(C)NC(=S)N1c1ccccc1` it is 13.8% (inactive).

For `CCn1c(=O)cc(O)c2ccccc21`, the inhibition was -18.7% (inactive). The figure for `Cc1cc(C)nc(SC(C)C(=O)N/N=C/c2cccs2)n1` (stereo not given) is 41.1% (inactive). The figure for `O=C(Oc1ccccc1)c1ccc2nccnc2c1` is 17% (inactive).

As for `O=S(=O)(N1CCOCC1)N1CCN(c2ccccc2F)CC1`, the inhibition was 17.2% (inactive).

The record behind these values is PubChem BioAssay AID777 (Sanford-Burnham Center for Chemical Genomics, 2007).
